# Screens as filed in PubChem BioAssay.
# Only some compounds are listed: those with a hit (about 6.3% of all), similar ones and a draw of the others.
# HepG2 viability – HepG2 cytotoxicity, counter-screen for TGF-b inhibitors | HepG2 CAGA-GFP viability, ATP luminescence, 18 h | Potency, µM (top dose mostly 46.1 µM), usual class: cytotoxic | hit rate 0.76% among 410,000 | AID 588856
#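 HepG2 CAGA-GFP cells (1000/well, DMEM with 1% FBS) received compound, then TGF-beta at 500 pg/mL final, and were incubated 18 hours at 37 degrees C. Viability was read by CellTiter-Glo luminescence. Media-only wells were set as complete cell-killing and DMSO as no toxicity.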
# ATXN viability – viability counter-screen for ATXN expression inhibitors; S2 cells (HEK-293 line with an ATXN2-luciferase reporter) viability, CellTiter-Fluor protease fluorescence, 24 h; Potency, µM (highest dose often 56.7 µM), most hits filed as cytotoxic; hit rate 0.49% among 400,000; AID 651635; also: nearly all actives have a fitted effect of over 40% in size
# RORgamma inh – blocks mouse ROR gamma transcriptional activity; Drosophila S2 Gal4-RORgamma UAS-luciferase reporter, 20 h; Potency, µM (doses to about 53.6 µM), most hits filed as inhibitors; P51450; hit rate 5.4% among 310,000; AID 2551; also: nearly all actives have a fitted effect of over 60% in size
# Target sequence (P51450 whole entry, looked up, the tested form may be a part): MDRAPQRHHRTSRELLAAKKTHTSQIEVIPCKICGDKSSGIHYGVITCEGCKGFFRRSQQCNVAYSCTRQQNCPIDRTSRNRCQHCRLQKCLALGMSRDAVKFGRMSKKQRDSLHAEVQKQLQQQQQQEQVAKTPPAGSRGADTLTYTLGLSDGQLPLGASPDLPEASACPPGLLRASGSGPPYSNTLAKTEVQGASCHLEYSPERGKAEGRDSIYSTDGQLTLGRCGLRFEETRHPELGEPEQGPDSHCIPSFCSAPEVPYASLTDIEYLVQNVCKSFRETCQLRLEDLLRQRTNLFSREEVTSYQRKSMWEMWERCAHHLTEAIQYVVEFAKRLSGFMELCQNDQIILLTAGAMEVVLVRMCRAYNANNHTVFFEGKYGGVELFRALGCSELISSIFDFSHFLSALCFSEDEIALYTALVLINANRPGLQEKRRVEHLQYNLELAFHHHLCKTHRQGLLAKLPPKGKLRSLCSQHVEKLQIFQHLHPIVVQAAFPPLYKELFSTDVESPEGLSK
#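 Using a luciferase readout, inhibitors were identified by reduced reporter activity in Drosophila cells coexpressing a copper-inducible Gal4–ROR gamma fusion and UAS-driven Photinus luciferase, incubated 20 hr after 700 uM copper sulfate.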
# ATXN2 expr inh – inhibitors of ATXN2 expression; Potency, µM (series often up to 57 µM), most hits filed as inhibitors; hit rate 0.72% among 360,000; HEK-293 ATXN2-luciferase reporter, luminescence, 24 h; also: nearly all actives have a fitted effect of over 55% in size
#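 qHTS (up to 57 uM final) was run with 24 h compound exposure of reporter cells at 37 °C. Each well was multiplexed: SteadyGlo luminescence measured ATXN2-luciferase expression after a fluorogenic Gly-Phe-AFC viability readout (25 uM final).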
# TGFb inhibitor – TGF-b pathway inhibition. HepG2 CAGA-GFP TGF-b/SMAD3 reporter, GFP fluorescence, 18 h; TGF-beta stimulated, 500 pg/mL final. Potency, µM (top dose mostly 46.1 µM), hits mostly inhibitors. hit rate 1.2% among 410,000; also: nearly all actives have a fitted effect of over 65% in size
#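 First, reporter cells (HEPG2 CAGA-GFP) rested 2 h at 37 degrees C. Next, compounds were pinned in and TGF-beta added to 500 pg/mL final. After 18 h, GFP was imaged per cell and summed per well.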
# VP16 counter – counter-screen for ROR gamma inhibitors: Gal4-VP16 reporter; Drosophila S2 Gal4-VP16 UAS-luciferase, luminescence, 20 h; Potency, µM (top dose mostly 53.6 µM), actives largely listed as inhibitors; hit rate 3.5% among 310,000; AID 2546;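 also: Gal4-VP16 expression switched on by copper sulfate through the metallothionein promoter; nearly all actives have a fitted effect of over 50% in size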
# Numbers stand for hits; i = inactive; ? = inconclusive; nt = no result given; [ ] = another dose, or the depositor's remark. Calls follow the shape of the dose curve; as a rule, active = well fitted curve in the direction sought with a large enough effect; inconclusive = small, poorly fitted or top-dose-only effect, or another doubt; inactive = no such curve, though single readings can be large; an effect the other way counts as inactive or inconclusive.
SMILES,HepG2 viability,ATXN viability,RORgamma inh,ATXN2 expr inh,TGFb inhibitor,VP16 counter
Cn1c2ccccc2c2c(C(=O)N3CCN(c4ccc(F)cc4)CC3)cn(C3CCCCC3)c(=O)c21,i,nt,nt,nt,?,nt
Cn1cc(Br)c(C(=O)Nc2sc3c(c2C#N)CCC3)n1,i,i,i,i,i,i
COc1cc(CNCCN2CCOCC2)ccc1OCc1ccc(Cl)cc1,i,i,i,i,i,i
CCn1c(-c2c[nH]c3ccccc23)n[nH]c1=S,i,i,?,i,i,i
COc1ccc(CN=C2NC(=O)CC(C(=O)Nc3ccc(Cl)cc3)S2)cc1 (stereo not drawn),i,i,?,i,i,i
O=C(CNC(=O)c1ccccc1Cl)N/N=C/c1ccc([N+](=O)[O-])s1,10µM,i,18µM,i[11.3 µM],13µM,?
CC1=NN(c2nc3ccccc3[nH]2)C(=O)C1Cc1ccccc1 (stereo not drawn),i,?,i,10µM,?,i
COc1cc2c3nnc(-c4ccccc4)c-3cn(Cc3ccc(F)cc3)c2cc1OC,22.4µM,nt,i,?,i,i
Cc1ccccc1NC(=O)Nc1cccs1,i,i,?,i,i,i
Nc1ccc(C(=O)N2N=C(c3ccccc3)CC2(O)C(F)(F)F)cc1 (stereo not drawn),i,i,10µM,i,i,i
CCn1c(NC(=O)c2ccccc2)nc2ccccc21,i,i,0.32µM,i,i,2.5µM
O=C(NCCc1cnc[nH]1)Nc1cccc(C(F)(F)F)c1,i,i,i,nt,i,i
S=c1[nH]ncn1/N=C/c1ccco1,i,?,nt,nt,i,nt
CCN(CC(=O)Nc1ccccc1Br)Cc1nc2ccccc2c(=O)[nH]1,i,i,11.2µM,i,i,?
Cc1ccc(C)c(NC(=S)N2CCN(S(C)(=O)=O)CC2)c1,i,i,i,i,i,i
CCC(O)(CC)C(=O)N=Nc1c(O)[nH]c2ccccc12,i,i,i,i,i,i
CC1CCc2c(sc3nc(C(C)(C)C)nc(N4CCN(C(=O)CCl)CC4)c23)C1 (stereo not drawn),i,?,12.6µM,?,?,12.6µM
COc1ccc(Cl)cc1Nc1nc(-c2sc(NC(=O)C(C)(C)C)nc2C)cs1,i,?,?,i,i,7.08µM
COc1ccc(NC(=O)CN(Cc2ccccc2)S(=O)(=O)c2ccc3nc(C)sc3c2)cc1,i,i,nt,i,i,nt
Cc1cccc(Cn2cnc3ccccc32)c1,i,i,?,i,i,i
Cc1cccc(C(=O)NC(=S)Nc2cccc3nc(C)ccc23)c1,i,?,7.1µM,i,?,10µM
COc1cccc(/C=N/n2c(-c3cc(C)[nH]n3)n[nH]c2=S)c1,i,i,i,i,?,i
O=C(On1c(-c2ccccc2)nc2ccccc2c1=O)c1ccco1,i,?,11µM,?,i,?
Cc1cccc(NC(=O)Nc2cccc(C)n2)n1,i,i,?,i,i,i
O=C(O)CNC(=O)C1CCCN1C(=O)CNC(=O)OCc1ccccc1 (stereo not drawn),i,i,i,i,i,i
SMILES,HepG2 viability,ATXN viability,RORgamma inh,ATXN2 expr inh,TGFb inhibitor,VP16 counter
CCn1c(CCCc2ccc(OC)c(C)c2)n[nH]c1=S,i,?,2.2µM,i,i,?
NC(=S)N/N=C1\CCSc2ccc(Cl)cc21,i,i,2µM,i,i,10µM
CC(=O)Cc1cc(O)c2ccccc2c1OC(=O)c1ccccc1,20µM,nt,i,i,?,i
O=C(N/N=C/c1ccccn1)c1sc2ccccc2c1Cl,i,?,2.8µM,nt,?,3.2µM
CCC(=O)O[C@]1(C(=O)CCl)[C@@H](C)C[C@H]2[C@@H]3CCC4=CC(=O)C=C[C@]4(C)[C@@]3(F)[C@@H](O)C[C@@]21C,i,i,11.2µM,i,i,?
O=C(N/N=C/c1cccc(O)c1)c1ccc(COc2cccc3cccnc23)cc1,i,i,i,nt,i,i
O=C(NC(=S)Nc1ccc2c(c1)OCCO2)c1ccccc1,i,i,3.98µM,i,i,?
Cc1ccc(C(=O)N/N=C\c2ccc[nH]2)cc1[N+](=O)[O-],i,i,2µM,i,i,?
O=C(Nc1nnc(-c2ccccc2)o1)C1CCCCC1,i,i,3.55µM,i,i,7.94µM
O=C(NN=Cc1c(O)ccc2ccccc12)C1CC1,i,?,nt,?,i,nt
CCn1cc(C(=O)N(C)Cc2ccccc2)c(=O)c2cc(S(=O)(=O)N3CCCCC3)ccc21,i,i,nt,i,?,nt
COc1cc(/C=N/Nc2nncn2/N=C/c2ccc(O)c(OC)c2)ccc1O,10µM,i,i,i,i,?
CCOC(=O)c1c(-c2ccc(C)o2)csc1NC(=O)COC(=O)c1cccs1,i,i,?,i,i,20µM
CCc1cc2c(=O)[nH]c(-c3ccccn3)nc2s1,i,5.6µM,?,?,5µM,25µM
O=C(CCCn1c(=S)[nH]c2ccsc2c1=O)Nc1ccc(F)cc1,i,i,nt,nt,i,nt
COC(=O)C1=C(C)N(Cc2ccccc2)C(=NCc2ccccc2)N[C@H]1c1cccc(C(F)(F)F)c1,14µM,nt,nt,?,?,nt
CC1=C(C(=O)N(C(C)C)C(C)C)CC(CC(=O)NCc2cccs2)C(=O)N1Cc1ccc(C(C)(C)C)cc1 (stereo not drawn),16µM,?,nt,?,?,nt
C=C(C)CNC(=S)NNC(=O)CCn1c2cc(Cl)ccc2c2ccc(Cl)cc21,i,i,5µM,i,?,8.9µM
Cc1cnc(CNc2nc(-c3ccc4c(c3)OCO4)nc3ccccc23)cn1,nt,nt,i,nt,nt,i
CCn1c(-c2cccnc2)nc2cc(NC(=O)COC)cc(C(=O)N3CCOc4ccccc4C3)c21,nt,i,nt,nt,nt,nt
O=C(NC(=S)Nc1ccccc1Br)C1CCCC1,i,i,3.2µM,i,i,7.1µM
Cc1cc(Cl)ccc1OCC(=O)N1CCOc2ccc(CN3C[C@@H](C)O[C@@H](C)C3)cc2C1,nt,i,nt,nt,nt,nt
COc1ccc(C(C)=O)cc1Cn1c(C)c(C(=O)NCc2cccc(C(F)(F)F)c2)sc1=O,i,i,nt,i,?,nt
CCOC(=O)C(C(=O)OCC)C(C(=O)OCC)N1CCOCC1 (stereo not drawn),i,?,i,?,i,5.6µM
CC1(C)Cc2c(oc3ncn4ncnc4c23)CO1,i,i,i,i,i,i
SMILES,HepG2 viability,ATXN viability,RORgamma inh,ATXN2 expr inh,TGFb inhibitor,VP16 counter
Cc1ccc(CNS(=O)(=O)c2ccc(Cl)s2)cc1,i,i,nt,nt,i,nt
COc1cccc(C(=O)N2N=C(c3ccccc3)CC2(O)C(F)(F)F)c1 (stereo not drawn),i,i,18µM,i,?,20µM
Cc1cc(C)n(CCC(=O)N/N=C/c2c(O)ccc3ccccc23)n1,i,10µM,1.12µM,nt,?,?
S=C1NC(c2ccccc2)=NCN1c1ccc(Cl)cc1,i,i,11.2µM,i,i,?
COC(=O)/C=C1\S/C(=N/NC(=O)c2ccccc2)NC1=O,i,i,11µM,i,i,11µM
COc1cc(CNc2ncnc3c2ncn3[C@H]2CN(Cc3ccco3)C[C@@H](CO)O2)cc(OC)c1OC,i,i,nt,i,i,nt
